Molecules are shown by their SMILES. Inconclusive results are not listed. A call without a number means that no potency is given here. Activity calls are given as the source filed them. Calls follow the shape of the dose curve; as a rule, active = well fitted inhibition curve with a large enough effect; inconclusive = small, poorly fitted or top-dose-only effect; inactive = no such curve, though single readings can be large or run the other way.
Potency is read from the fitted curve at half-maximal effect.

Glutaminase kidney isoform, mitochondrial (Homo sapiens), sequence (O94925 whole entry, looked up, canonical isoform): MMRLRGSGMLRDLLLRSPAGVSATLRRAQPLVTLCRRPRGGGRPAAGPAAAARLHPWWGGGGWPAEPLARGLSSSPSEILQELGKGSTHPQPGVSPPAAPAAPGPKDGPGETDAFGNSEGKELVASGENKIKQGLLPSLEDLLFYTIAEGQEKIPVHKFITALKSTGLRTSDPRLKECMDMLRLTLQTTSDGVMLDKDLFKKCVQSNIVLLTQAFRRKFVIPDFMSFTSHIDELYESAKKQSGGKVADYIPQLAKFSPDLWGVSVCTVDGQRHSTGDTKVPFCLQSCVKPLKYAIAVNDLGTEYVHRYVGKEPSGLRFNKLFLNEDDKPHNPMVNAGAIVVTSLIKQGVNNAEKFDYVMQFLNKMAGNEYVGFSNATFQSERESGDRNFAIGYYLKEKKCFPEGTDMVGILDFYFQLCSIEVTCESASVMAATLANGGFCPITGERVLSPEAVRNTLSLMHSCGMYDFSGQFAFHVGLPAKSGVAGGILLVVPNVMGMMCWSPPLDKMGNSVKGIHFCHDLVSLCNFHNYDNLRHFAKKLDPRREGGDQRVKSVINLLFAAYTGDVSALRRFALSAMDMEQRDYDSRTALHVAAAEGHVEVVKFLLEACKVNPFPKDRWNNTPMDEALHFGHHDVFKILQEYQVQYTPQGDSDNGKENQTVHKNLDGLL

The target in the assay is Glutaminase kidney isoform, mitochondrial (Homo sapiens) (UniProt O94925). Put plainly: qHTS for Inhibitors of Glutaminase (GLS): LOPAC Validation (AID 624146). Also: nearly all actives have a fitted effect of over 60% in size. The conditions noted are these: glutaminase enzyme activity inhibition; series mostly up to 46.1 µM. An excerpt:
Glutaminase (GLS) catalyzes the hydrolysis of glutamine into glutamate and ammonia. It plays a critical role in glutaminolysis, which is an important energy source for proliferating cells. It was shown that c-Myc, an oncogenic transcription factor known to regulate microRNAs and to stimulate cell proliferation, increases glutamine metabolism by stimulating the expression of GLS via direct suppression of miR23a and miR23b.
GLS is also thought to play a pathogenic role on HAD using a human HIV-1 infected macrophage system. […] GLS inhibition limits glutamate release and provides neuroprotection against HIV-1 infected macrophages.
The overall goal of this project is to identify small molecule inhibitors of GLS through quantitative high throughput screening (qHTS) of the MLSMR. A validated potent and selective inhibitor can be used as a tool molecule to further study the pharmacology of its target as well as explore its potential therapeutic application in cancer and inflammatory neurological disorders, such as HIV1-associated dementia (HAD) and multiple sclerosis.
NIH Chemical Genomics Center [NCGC]
NIH Molecular Libraries Probe Centers Network [MLPCN]
Assay Submitter (PI): Barbara S. Slusher, Johns Hopkins University
Three 3 uL of hKGA is dispensed into black well 1536-well plates in 45 mM KH2PO4 (pH 8.2), 0.02% Tween-20. Then 23 nL of compounds are added through pin tool transfer. To this, 1 uL of 1mM L-Glutamine and 1 uL of a solution of L-Glutamateoxidase, HRP, Amplex red are added. Plate is centrifuged for 25 sec before an initial fluorescence read is obtained on the ViewLux, after 30 min of RT incubation, the final read is taken on the ViewLux.
`N[C@@H](Cc1cnc[nH]1)C(=O)O`: the Potency entry was “inactive”. In the case of `N[C@H](CO)C(=O)O`, the Potency result is “inactive”. In the case of `C1CCc2nnnn2CC1` it was “inactive”; in that of `CC(C)COC(=O)OCN1C(=O)CN(CCN2CC(=O)N(COC(=O)OCC(C)C)C(=O)C2)CC1=O`, “inactive”.

Take `CNCCC=C1c2ccccc2CCc2ccccc21`: the Potency result is “inactive”. Regarding `O=C(O)c1cc2cc(Cc3cccnc3)ccc2o1`, the Potency result was “inactive”. `CC(CCc1ccccc1)NCC(O)c1ccc(O)c(C(N)=O)c1` (stereo not drawn): the Potency result was “inactive”.

In the case of `CC(=O)O[C@H]1C[C@@H]2CC[C@@H]3[C@H](CC[C@@]4(C)[C@H]3C[C@H]([N+]3(C)CCCCC3)[C@@H]4OC(C)=O)[C@@]2(C)C[C@@H]1[N+]1(C)CCCCC1`, the Potency result is “inactive”. As for `C[N+]1(CCCCC[N+]2(C)CCCC2)CCCC1`, the Potency result is “inactive”. As to `Nc1cc(Cl)c(NC2=NCCN2)c(Cl)c1`, the Potency result was “inactive”. As for `CC1(C)CCC(NC(=O)[C@@H](N)CCC(=O)O)CC1`, the Potency entry is “inactive”. As for `Oc1ccc(O)cc1`, the Potency is 2510 nM (active).

Take `CC[C@H](C)C(=O)O[C@H]1CCC=C2C=C[C@H](C)[C@H](CC[C@@H]3C[C@@H](O)CC(=O)O3)[C@H]21`: the Potency result was “inactive”.

Regarding `CCC(NC(C)C)C(O)c1ccc(O)c(O)c1` (stereo not drawn), the Potency result is “inactive”.

For the compound `C[C@]12CC[C@@H]3c4ccc(O)cc4CC[C@H]3[C@@H]1CC[C@@H]2O`, the Potency result was “inactive”.

For `CCCC1O[C@@H]2C[C@H]3[C@@H]4CCC5=CC(=O)C=C[C@]5(C)[C@H]4[C@@H](O)C[C@]3(C)[C@]2(C(=O)CO)O1` (stereo partly drawn), the Potency entry is “inactive”.

For the compound `CNCCC(Oc1ccccc1C)c1ccccc1` (stereo not drawn), the Potency result is “inactive”. As to `CN1C2CCC1CC(OC(=O)c1c[nH]c3ccccc13)C2` (stereo not drawn), the Potency result is “inactive”. For `C[C@@H]1C(=O)NC2=Nc3cccc(Cl)c3CN21`, the Potency entry is “inactive”. Turning to `COc1cc2c(cc1O)CC[C@@H]1[C@@H]2CC[C@]2(C)[C@@H](O)CC[C@@H]12`, the Potency is 1580 nM (active).

As to `O=C1CCC(c2ccc(-n3ccnc3)cc2)=NN1`, the Potency entry was “inactive”.

Consider `CCCn1c(=O)[nH]c(=O)c2[nH]cnc21`, for which the Potency entry was “inactive”. `COc1cc(NS(C)(=O)=O)ccc1Nc1c2ccccc2nc2ccccc12`: the Potency is 1000 nM (active).

The record behind these values is PubChem BioAssay (NCATS).
